Experimental data taken from paper PMC11006913.

Tests used:
Assay in all cases: PBM; 200 nM protein, PBS
Conditions in all cases: dsDNA, one strand shown
HESX1 [1] = target: HESX1 (Homo sapiens, UniProt Q9UBX0 95-180, R165K)
HESX1 [2] = target: HESX1 (Homo sapiens, UniProt Q9UBX0 95-180)
HESX1 [3] = target: HESX1 (Homo sapiens, UniProt Q9UBX0 95-180, R109Q)
HESX1 [4] = target: HESX1 (Homo sapiens, UniProt Q9UBX0 95-180, P111T)
HESX1 [5] = target: HESX1 (Homo sapiens, UniProt Q9UBX0 95-180, F115L)
HESX1 (Homo sapiens, UniProt Q9UBX0 95-180, F115L), sequence (Q9UBX0 95-180 F115L): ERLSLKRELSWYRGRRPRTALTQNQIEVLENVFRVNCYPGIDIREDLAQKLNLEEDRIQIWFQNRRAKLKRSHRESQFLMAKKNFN

HESX1 (Homo sapiens, UniProt Q9UBX0 95-180, P111T), sequence (Q9UBX0 95-180 P111T): as the sequence (Q9UBX0 95-180 F115L) above, with P17T, L21F counted along it
HESX1 (Homo sapiens, UniProt Q9UBX0 95-180, R109Q), sequence (Q9UBX0 95-180 R109Q): as the sequence (Q9UBX0 95-180 F115L) above, with R15Q, L21F counted along it
HESX1 (Homo sapiens, UniProt Q9UBX0 95-180, R165K), sequence (Q9UBX0 95-180 R165K): as the sequence (Q9UBX0 95-180 F115L) above, with L21F, R71K counted along it
HESX1 (Homo sapiens, UniProt Q9UBX0 95-180), sequence (Q9UBX0 95-180): as the sequence (Q9UBX0 95-180 F115L) above, with L21F counted along it

Sequence | binding signal (HESX1 [1]) | binding signal (HESX1 [2]) | binding signal (HESX1 [3]) | binding signal (HESX1 [4]) | binding signal (HESX1 [5])
AGCGTGGC | 6.53 upbm affinity estimate (log intensity, higher = more binding, comparable within an allelic series) | 6.42 upbm affinity estimate (log intensity, higher = more binding, comparable within an allelic series) | 6.46 upbm affinity estimate (log intensity, higher = more binding, comparable within an allelic series) | 6.48 upbm affinity estimate (log intensity, higher = more binding, comparable within an allelic series) | 6.64 upbm affinity estimate (log intensity, higher = more binding, comparable within an allelic series)
CAGAACGC | 6.46 upbm affinity estimate (log intensity, higher = more binding, comparable within an allelic series) | 6.44 upbm affinity estimate (log intensity, higher = more binding, comparable within an allelic series) | 6.49 upbm affinity estimate (log intensity, higher = more binding, comparable within an allelic series) | 6.34 upbm affinity estimate (log intensity, higher = more binding, comparable within an allelic series) | 6.48 upbm affinity estimate (log intensity, higher = more binding, comparable within an allelic series)
CAAGCTCA | 6.51 upbm affinity estimate (log intensity, higher = more binding, comparable within an allelic series) | 6.47 upbm affinity estimate (log intensity, higher = more binding, comparable within an allelic series) | 6.46 upbm affinity estimate (log intensity, higher = more binding, comparable within an allelic series) | 6.46 upbm affinity estimate (log intensity, higher = more binding, comparable within an allelic series) | 6.53 upbm affinity estimate (log intensity, higher = more binding, comparable within an allelic series)
AGTGTCGG | 6.51 upbm affinity estimate (log intensity, higher = more binding, comparable within an allelic series) | 6.53 upbm affinity estimate (log intensity, higher = more binding, comparable within an allelic series) | 6.58 upbm affinity estimate (log intensity, higher = more binding, comparable within an allelic series) | 6.56 upbm affinity estimate (log intensity, higher = more binding, comparable within an allelic series) | 6.55 upbm affinity estimate (log intensity, higher = more binding, comparable within an allelic series)
ACATGGCG | 6.32 upbm affinity estimate (log intensity, higher = more binding, comparable within an allelic series) | 6.4 upbm affinity estimate (log intensity, higher = more binding, comparable within an allelic series) | 6.43 upbm affinity estimate (log intensity, higher = more binding, comparable within an allelic series) | 6.38 upbm affinity estimate (log intensity, higher = more binding, comparable within an allelic series) | 6.49 upbm affinity estimate (log intensity, higher = more binding, comparable within an allelic series)
CACGGCTC | 6.57 upbm affinity estimate (log intensity, higher = more binding, comparable within an allelic series) | 6.56 upbm affinity estimate (log intensity, higher = more binding, comparable within an allelic series) | 6.55 upbm affinity estimate (log intensity, higher = more binding, comparable within an allelic series) | 6.58 upbm affinity estimate (log intensity, higher = more binding, comparable within an allelic series) | 6.53 upbm affinity estimate (log intensity, higher = more binding, comparable within an allelic series)
AGGAGCTG | 6.51 upbm affinity estimate (log intensity, higher = more binding, comparable within an allelic series) | 6.45 upbm affinity estimate (log intensity, higher = more binding, comparable within an allelic series) | 6.4 upbm affinity estimate (log intensity, higher = more binding, comparable within an allelic series) | 6.4 upbm affinity estimate (log intensity, higher = more binding, comparable within an allelic series) | 6.28 upbm affinity estimate (log intensity, higher = more binding, comparable within an allelic series)
GAAGTCGC | 6.48 upbm affinity estimate (log intensity, higher = more binding, comparable within an allelic series) | 6.36 upbm affinity estimate (log intensity, higher = more binding, comparable within an allelic series) | 6.51 upbm affinity estimate (log intensity, higher = more binding, comparable within an allelic series) | 6.43 upbm affinity estimate (log intensity, higher = more binding, comparable within an allelic series) | 6.56 upbm affinity estimate (log intensity, higher = more binding, comparable within an allelic series)
CCGTCGTC | 6.45 upbm affinity estimate (log intensity, higher = more binding, comparable within an allelic series) | 6.42 upbm affinity estimate (log intensity, higher = more binding, comparable within an allelic series) | 6.4 upbm affinity estimate (log intensity, higher = more binding, comparable within an allelic series) | 6.44 upbm affinity estimate (log intensity, higher = more binding, comparable within an allelic series) | 6.26 upbm affinity estimate (log intensity, higher = more binding, comparable within an allelic series)
AGGCAGCG | 6.62 upbm affinity estimate (log intensity, higher = more binding, comparable within an allelic series) | 6.5 upbm affinity estimate (log intensity, higher = more binding, comparable within an allelic series) | 6.59 upbm affinity estimate (log intensity, higher = more binding, comparable within an allelic series) | 6.59 upbm affinity estimate (log intensity, higher = more binding, comparable within an allelic series) | 6.39 upbm affinity estimate (log intensity, higher = more binding, comparable within an allelic series)
CCGAGTCG | 6.6 upbm affinity estimate (log intensity, higher = more binding, comparable within an allelic series) | 6.58 upbm affinity estimate (log intensity, higher = more binding, comparable within an allelic series) | 6.45 upbm affinity estimate (log intensity, higher = more binding, comparable within an allelic series) | 6.56 upbm affinity estimate (log intensity, higher = more binding, comparable within an allelic series) | 6.36 upbm affinity estimate (log intensity, higher = more binding, comparable within an allelic series)
